The panel holds about 79,000 compounds, 15% with a hit somewhere; the sample as a whole holds those more often. Unmarked numbers belong to inactive results. The source made the active and inactive calls. Cut-off read from the data, not from the text of the source: active = growth inhibition above about 70%; inactive = the rest.

Assay [1] is described as follows: NCI Yeast Anticancer Drug Screen. Data for the rad50 strain (AID 155).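 Note: 0% = growth of vehicle-only cultures of the same strain.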 The following applies: S. cerevisiae rad50 strain growth inhibition, stronger effect = higher value. The method in brief: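 Growth of the mutant yeast was measured after compound exposure and referenced to vehicle-treated cultures.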
A short description of assay [2]: NCI Yeast Anticancer Drug Screen. Data for the mec2-1 strain (AID 157). As to conditions: S. cerevisiae mec2-1 strain, stronger effect = higher value. The method in brief:
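Cells of the genetically defined mec2-1 yeast strain are incubated with test compound. Inhibition of growth is calculated against vehicle-treated controls.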

The nature of assay [3]: NCI Yeast Anticancer Drug Screen. Data for the sgs1 mgt1 strain (AID 161).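 Note: 0% = growth of cultures given vehicle only.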 As to conditions: S. cerevisiae sgs1 mgt1 strain, stronger effect = higher value. The method in brief: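 Mutant yeast exposed to compound; growth scored against vehicle-only wells.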
Assay [4] is described as follows: NCI Yeast Anticancer Drug Screen. Data for the cln2 rad14 strain (AID 165).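 Note: 0% = growth equal to vehicle treated cultures.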 The following applies: S. cerevisiae cln2 rad14 strain, stronger effect = higher value. The method in brief: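 The screen exposed genetically defined yeast (cln2 rad14) to test compounds and scored growth inhibition relative to vehicle-treated controls.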
Assay [5] in a line: NCI Yeast Anticancer Drug Screen. Data for the bub3 strain (AID 167). As to conditions: S. cerevisiae bub3 mutant strain, stronger effect = higher value. The method in brief:
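Whole-cell yeast assay. The mutant strain was incubated with compounds, and growth inhibition was determined by comparison with vehicle-treated cells.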

The nature of assay [6]: NCI Yeast Anticancer Drug Screen. Data for the mlh1 rad18 strain (AID 175). The following applies: S. cerevisiae mlh1 rad18 strain growth inhibition, stronger effect = higher value. The method in brief: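 Compound-treated yeast growth, normalised to vehicle controls. Strain bears defined DNA repair mutations.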
The mark [7] stands for this setting: at 5.0 µM (retest, dose inferred, filed as 0.5).
[8] abbreviates: at 50.0 µM (retest, dose inferred, filed as 5.0).

With `O/N=C1/CCCC/C1=C/c1ccc(Cl)cc1`, the growth inhibition is -152% in assay [1] (setting [7]); -124% in assay [1] (setting [8]); 82.7% (active) in assay [1] (at 50.0 µM); -48% in assay [2] (setting [7]); -53% in assay [2] (setting [8]); 53.4% in assay [2] (at 50.0 µM). In addition, the growth inhibition in assay [3] (setting [7]) was -63%; in assay [3] (setting [8]) it was -23%; in assay [3] (at 50.0 µM), 74% (active); in assay [4] (setting [7]), -57%; in assay [4] (setting [8]) it was -62%; in assay [4] (at 50.0 µM), 64.8%. Also, the growth inhibition in assay [5] (setting [7]) is -66%; in assay [5] (setting [8]) it was -78%; in assay [5] (at 50.0 µM), 65.5%; in assay [6] (setting [7]), -144%; in assay [6] (setting [8]), -111%; in assay [6] (at 50.0 µM) it was 80% (active).

Consider `CCCCC(CC)CCC(C)OC(=O)C(O)c1ccccc1` (stereo not drawn), for which the growth inhibition was -1% in assay [1] (setting [7]); 86% (active) in assay [1] (setting [8]); 61.8% in assay [1] (at 50.0 µM); -6% in assay [2] (setting [7]); 87% (active) in assay [2] (setting [8]); 86.7% (active) in assay [2] (at 50.0 µM). Besides, the growth inhibition was -4% in assay [3] (setting [7]); 85% (active) in assay [3] (setting [8]); 83% (active) in assay [3] (at 50.0 µM); 1% in assay [4] (setting [7]); 82% (active) in assay [4] (setting [8]); 32.5% in assay [4] (at 50.0 µM). In addition, the growth inhibition in assay [5] (setting [7]) was 1%; in assay [5] (setting [8]), 88% (active); in assay [5] (at 50.0 µM) it was 75.5% (active); in assay [6] (setting [7]), -4%; in assay [6] (setting [8]), 90% (active); in assay [6] (at 50.0 µM), 87.8% (active).

Take `COc1cccc(NC(=S)NC2CC(C)CC(C)(C)C2)c1` (stereo not drawn): the growth inhibition is 24% in assay [1] (setting [7]); 94% (active) in assay [1] (setting [8]); 86.5% (active) in assay [1] (at 50.0 µM); -11% in assay [2] (setting [7]); 85% (active) in assay [2] (setting [8]); 89.3% (active) in assay [2] (at 50.0 µM). For the same compound, the growth inhibition in assay [3] (setting [7]) is -1%; in assay [3] (setting [8]), 94% (active); in assay [3] (at 50.0 µM), 89.8% (active); in assay [4] (setting [7]) it was 30%; in assay [4] (setting [8]) it was 90% (active); in assay [4] (at 50.0 µM) it was 86.2% (active). Besides, the growth inhibition in assay [5] (setting [7]) was 8%; in assay [5] (setting [8]), 93% (active); in assay [5] (at 50.0 µM), 89.2% (active); in assay [6] (setting [7]), -7%; in assay [6] (setting [8]), 93% (active); in assay [6] (at 50.0 µM), 84.8% (active).

In the case of `Cc1nc(N)sc1N=Nc1ccccc1Br`, the growth inhibition in assay [1] (setting [7]) is -20%; in assay [1] (setting [8]), 89% (active); in assay [1] (at 50.0 µM) it was 88% (active); in assay [2] (setting [7]) it was -11%; in assay [2] (setting [8]), 97% (active); in assay [2] (at 50.0 µM), 94.2% (active). In addition, the growth inhibition in assay [3] (setting [7]) was 0%; in assay [3] (setting [8]) it was 93% (active); in assay [3] (at 50.0 µM), 92.1% (active); in assay [4] (setting [7]), -5%; in assay [4] (setting [8]) it was 62%; in assay [4] (at 50.0 µM) it was 91.3% (active). Also, the growth inhibition in assay [5] (setting [7]) was -1%; in assay [5] (setting [8]), 91% (active); in assay [5] (at 50.0 µM) it was 95.8% (active); in assay [6] (setting [7]), 34%; in assay [6] (setting [8]), 96% (active); in assay [6] (at 50.0 µM), 95.8% (active).

`COc1ccc2cc(CNCCCCCCCCNCc3ccc4cc(OC)ccc4c3)ccc2c1`: the growth inhibition in assay [1] (setting [7]) was 22%; in assay [1] (setting [8]), 99% (active); in assay [1] (at 50.0 µM), 97.7% (active); in assay [2] (setting [7]) it was 6%; in assay [2] (setting [8]), 100% (active); in assay [2] (at 50.0 µM) it was 97.2% (active). The growth inhibition in assay [3] (setting [7]) is 19%; in assay [3] (setting [8]) it was 99% (active); in assay [3] (at 50.0 µM), 95.1% (active); in assay [4] (setting [7]) it was 9%; in assay [4] (setting [8]), 99% (active); in assay [4] (at 50.0 µM) it was 94.5% (active). Besides, the growth inhibition in assay [5] (setting [7]) was 9%; in assay [5] (setting [8]) it was 100% (active); in assay [5] (at 50.0 µM), 93.7% (active); in assay [6] (setting [7]), 31%; in assay [6] (setting [8]) it was 99% (active); in assay [6] (at 50.0 µM) it was 97.2% (active).

Regarding `CN(Cc1cnc2nc(N[Si](C)(C)C)nc(N[Si](C)(C)C)c2n1)c1ccc(C(=O)NC(CCC(=O)O[Si](C)(C)C)C(=O)O[Si](C)(C)C)cc1` (stereo not drawn), the growth inhibition was 19% in assay [1] (setting [7]); 89% (active) in assay [1] (setting [8]); 91% (active) in assay [1] (at 50.0 µM); 66% in assay [2] (setting [7]); 97% (active) in assay [2] (setting [8]); 98.3% (active) in assay [2] (at 50.0 µM). Besides, the growth inhibition in assay [3] (setting [7]) was 2%; in assay [3] (setting [8]), 72% (active); in assay [3] (at 50.0 µM) it was 64.7%; in assay [4] (setting [7]), -8%; in assay [4] (setting [8]), 47%; in assay [4] (at 50.0 µM), 26%. Also, the growth inhibition in assay [5] (setting [7]) is -4%; in assay [5] (setting [8]) it was 90% (active); in assay [5] (at 50.0 µM) it was 69.7%; in assay [6] (setting [7]), 15%; in assay [6] (setting [8]), 81% (active); in assay [6] (at 50.0 µM), 60.6%.

Source of the values: PubChem BioAssay (NCI).
